PubChem BioAssay AID2384 (Southern Research Specialized Biocontainment Screening …, 2010)
Screen size: about 2,300 compounds; about 1,100 (48%) were called active. The set was probably picked from earlier hits. This is one part of the list. Results with a measured potency or affinity are listed apart. A number with no mark means an inactive call. How the calls were made is not given here.

Assay: S. typhi counter-screen signal inhibition – fluorescence, 4 h, counter-screen for PhoP regulon inhibitor project, dose response (AID 2384)
Conditions: S. typhi GFP reporter counter-screen; series mostly up to 150 µM; inhibition: at the top concentration

Row | SMILES | inhibition
1 | CC(C)[C@H](NC(=O)c1ccccc1Cl)C(=O)Nc1nc(-c2ccccn2)cs1 | 6.8%
2 | O=C(Nc1ccncc1)c1cc(-c2ccccn2)nc2ccccc12 | 3.75%
3 | Cn1cc(S(=O)(=O)Nc2ccc(OC(F)(F)F)cc2)c(=O)n(C)c1=O | 2.31%
4 | CC(C)NC(=O)CN1CCN(Cc2nc(C(c3ccccc3)c3ccccc3)no2)CC1 | 9.52%
5 | O=C(O)c1cc2cc(F)ccc2[nH]1 | -16.8%
6 | CCN1CCN(C(=O)/C=C/c2cccc(Cl)c2)CC1 | 38.5%
7 | COc1ccc2c(C(=O)CCl)c[nH]c2c1 | 2.29%
8 | CCN1CCN(C(=O)Cc2coc3cc(C)cc(C)c23)CC1 | 6.4%
9 | COc1c(C(=O)N2CCCC2)ccc2ccccc12 | -8.29%
10 | Cc1c(Cl)cccc1NC(=O)C1CCN(S(C)(=O)=O)CC1 | -31.6%
11 | COc1cccc(OC)c1C(=O)Nc1ccc(N2CCN(S(C)(=O)=O)CC2)cc1 | 16.1%
12 | COCc1ccc(C(=O)Nc2ccc(C(=O)O)cc2)o1 | 33.9%
13 | CCOC(=O)Cc1[nH]nc2c1C(c1ccoc1)C(C#N)=C(N)O2 (centres undefined) | 16.3%
14 | O=C1c2ccccc2C(=O)C1(CO)c1ccc(OC(F)F)cc1 | 10.6%
15 | O=c1c2ccccc2nc(-c2cccc(Cl)c2)n1O | 18.7%
16 | COc1ccc(C(=O)O/N=C2\C(=O)N(C)c3ccccc32)cc1 | -11.3%
17 | CC(=O)NCCn1c(SCc2ccccc2C)nc2ccccc2c1=O | -10.7%
18 | Cc1nc(SCC(=O)N2c3ccccc3Sc3ccccc32)n[nH]1 | -16.7%
19 | Cc1ccn2cc(C(=O)Nc3nnc(C)s3)nc2c1 | -9.14%
20 | Cc1cccc(N/N=C/c2ccc(O)c(O)c2O)c1 | 38.9%
21 | O=C(NCCO)C(=O)c1c(-c2ccc(Cl)cc2)cc2ccccn12 | -15.4%
22 | CC(C)c1ccc(C2C(C#N)=C(N)Oc3c2oc(CO)cc3=O)cc1 (centres undefined) | -1.23%
23 | COc1ccc(NS(=O)(=O)c2cccc(NC(=O)c3ccccn3)c2)cc1 | -6.56%

Row | SMILES | inhibition
24 | CCN(CC)CCNC(=O)c1cccc(NC(=O)C(=O)c2cc(Br)ccc2NC(C)=O)c1 | -5.6%
25 | O=C(NC(=C(Cl)Cl)S(=O)(=O)c1ccc(Cl)cc1)c1ccccc1 | -8.31%
26 | O=C(CCl)Nc1nccs1 | 28.1%
27 | O=C(Nc1ccccc1)Nc1cccc(Cl)c1 | 14.8%
28 | CCCN1C(=O)c2ccc(C(=O)Nc3nccs3)cc2C1=O | -20.2%
29 | O=C(NCc1cccnc1)c1ccc(Cl)cc1[N+](=O)[O-] | -24.5%
30 | Nc1ccc(S(=O)(=O)Nc2nccs2)cc1 | -15.3%
31 | CN1C(=O)/C(=C/c2cccc(Cl)c2)Sc2ccc(C(=O)N3CCCC3)cc21 | 3.12%
32 | O=C(NCc1ccco1)c1ccc2c(c1)N(Cc1ccccc1)CCS2 | -4.41%
33 | O=C(COC(=O)/C=C/c1cccc(C(F)(F)F)c1)NCc1ccccc1 | -4.38%
34 | CCC(=O)Nc1nc(C)c(C(=O)N2CCCCC2)s1 | 9.2%
35 | O=C1c2ccccc2C(=O)N1CCC(c1ccccc1)c1ccco1 (centres undefined) | -5.55%
36 | CCc1ccccc1NC(=O)c1onc(C)c1Cl | -5.45%
37 | CC1(C)CC(=O)C2=C(C1)N(c1ccc(F)cc1)C(=O)CC2c1ccsc1 (centres undefined) | -21.1%
38 | CCc1cc(CNC(=O)C2CCC(=O)N(Cc3cccc(F)c3)C2)on1 (centres undefined) | -24.2%
39 | Fc1ccccc1CSc1ccc(-c2ccco2)nn1 | -12.9%
40 | COc1cccc(NC(=O)CSc2nncn2-c2ccccn2)c1 | -7.4%
41 | CCN1CCN(c2nc3ccccc3nc2C(C#N)S(=O)(=O)c2ccc(C)cc2)CC1 (centres undefined) | 16.5%
42 | N#CCCn1c2ccccc2c2nc3ccccc3nc21 | -2.6%
43 | Cc1cccc(S(=O)(=O)c2c(N)n(/N=C/c3ccccc3)c3nc4ccccc4nc23)c1 | 8.36%
44 | CCCCn1c(NCc2ccccc2NS(=O)(=O)c2ccc(C)cc2)nc2ccccc21 | -17.6%
45 | CCCN(CCC)c1nc(C)cc(C(C#N)c2nc3ccccc3o2)n1 (centres undefined) | -11.1%
46 | CS(=O)(=O)c1cnc2c(-c3ccsc3)cnn2c1N | 2.48%

Row | SMILES | inhibition
47 | CS(=O)(=O)c1cnc2c(-c3ccc(F)cc3)cnn2c1N | 5.15%
48 | Cc1ccc(OCC(O)Cn2c(N)nc3c2c(=O)n(C)c(=O)n3C)cc1 (centres undefined) | 9.77%
49 | C=C(C)Cn1c(-c2ccc(OC)cc2)nc2ccccc21 | -14.9%
50 | CC(C)Cc1nc(N2CCOCC2)c(C#N)c2c1COC(C)(C)C2 | 9.96%
51 | C1CCC(n2nnnc2CN2CCN(C3CCCC3)CC2)CC1 | -17.6%
52 | CCCCC(=O)Nc1ccc(F)c(Cl)c1 | 4.38%
53 | CCN(CC)C(=O)C(=O)c1cn(CC(=O)N2CCc3ccccc3C2)c2ccccc12 | 14.3%
54 | Cc1ccccc1-c1ncc(CN2CCN(C3CCCC3)C(CCO)C2)cn1 (centres undefined) | -17.2%
55 | COC(=O)c1ccc(OC(=O)c2cccnc2)cc1 | 16.5%
56 | COc1ccc(N(C(=O)c2cccnc2)S(=O)(=O)c2cccc([N+](=O)[O-])c2)cc1 | -26%
57 | O=C(On1c(-c2ccccc2)nc2ccccc2c1=O)c1ccco1 | 33.5%
58 | COC(=O)c1cn(C(=O)c2ccco2)c2ccccc12 | 14.2%
59 | COc1cccc(/C=C/C(=O)c2cccc([N+](=O)[O-])c2)c1OC | 11%
60 | CCNC(=O)c1ccc(C2SCC(=O)N2CCc2ccccc2)cc1 (centres undefined) | 16.3%
61 | COc1ccc(C[C@H]2CN3C(=NC[C@H]3Cc3ccccc3)N2CCNC(=O)c2ccc(C)c(Br)c2)cc1 | 32.1%
62 | Cc1ccc(NC(=O)CCNC(=O)c2ccccc2)cc1F | 22.2%
63 | Cc1ccnc(NC(=O)CCC(=O)N(CC(=O)NC2CCCCC2)C2CCCC2)c1 | -6.73%
64 | CS(=O)(=O)N(CCc1ccccc1)CC(=O)Nc1ccc2c(c1)OCO2 | 12.9%
65 | CCN1CCN(CC(=O)Nc2ccc(C)c(Br)c2)CC1 | 28.8%
66 | COc1ccc2c(C(=O)CN(C)C3CCCCC3)c[nH]c2c1 | 24.3%
67 | O=C(CSCc1ccccc1)Nc1cccc(C(=O)Nc2ccc(C(=O)O)cc2)c1 | 23.4%
68 | CN1C2=CC=CC=CC2=[N+](C)C12C=CC(=[N+]([O-])[O-])C=C2[N+](=O)[O-] (centres undefined) | 18.4%
69 | Cc1cccc(/C(N)=N/OC(=O)N2CCOCC2)c1 | -7.33%

Row | SMILES | inhibition
70 | Cc1ccn2cc(-c3ccc4c(c3)NC(=O)CO4)nc2c1 | -22.3%
71 | CC(C)n1cnnc1SCC(=O)Nc1ccc(Br)cc1F | -11.7%
72 | N#Cc1ccc(-c2ccc(OCC(=O)NCCCN3CCCC3=O)cc2)cc1 | 29.4%
73 | COc1ccc(-n2ncc3c(NCc4ccccn4)ncnc32)cc1 | -13.1%
74 | C1=C(CCNc2ncnc3c2[nH]c2ccccc23)CCCC1 | 26.6%
75 | Cc1ccc(-c2[nH]ncc2/C=N/n2c(C)nc3ccccc3c2=O)cc1 | -18.9%
76 | Cc1ccc(/C=N/n2c(C)nc3ccccc3c2=O)s1 | -5.54%
77 | O=C(C[n+]1cc(-c2ccccc2)n2c1CCC2)c1cccs1 | 24%
78 | CCOC(=O)Cc1csc(NC(=O)c2ccc(S(=O)(=O)N3CCCC3)cc2)n1 | -2.31%
79 | O=C(/C=C/c1ccc(O)cc1)c1ccccc1 | 37.9%
80 | COc1cccc(C2=NO[C@@H]3C(=O)N(Cc4ccccc4)C(=O)[C@H]23)c1OC | -11.5%
81 | CCc1nnc(NS(=O)(=O)c2ccc(NC(=S)NC(=O)/C=C/c3ccc([N+](=O)[O-])cc3)cc2)s1 | -7.86%
82 | Cc1cc2ncn(/N=C/c3ccc([N+](=O)[O-])o3)c2cc1C | 13.4%
83 | Cc1ccc2[nH]c(C(=O)O)c(NC(=O)CN3CCN(c4cccc(C)c4C)CC3)c2c1 | 22.6%
84 | Cc1ccc(C(C(=O)NCCc2ccccc2)N(C(=O)c2csnn2)C2CC2)o1 (centres undefined) | 10%
85 | [O-][n+]1c2ccccc2cc2ccccc21 | 5.18%
86 | Cc1ccc(S(=O)(=O)NCC(=O)OCN2C(=O)c3ccccc3C2=O)cc1 | -19.2%
87 | CCCOc1ccc(N2C(=O)C3C(C(C)C)NC4(C(=O)c5ccccc5C4=O)C3C2=O)cc1 (centres undefined) | -19.1%
88 | COc1ccc(-c2csc(N)n2)cc1F | 13.2%
89 | CNC(=O)Nc1cccc(C(F)(F)F)c1 | 11.8%
90 | Cc1nc2ccc(NC(=O)c3cccc(C(F)(F)F)c3)cc2o1 | 10.5%
91 | O=C(CNC(=O)Cn1ccc2ccccc2c1=O)NCCCN1CCCCCC1 | 8.41%
92 | Cc1cc(C)cc(NC(=O)C(Sc2nnc(C)c(=O)[nH]2)c2ccccc2)c1 (centres undefined) | -6.81%

Row | SMILES | inhibition
93 | CCCC1C(c2ccc(OC)cc2)C(C#N)(C#N)C2(C#N)CC1(N)NC2=O (centres undefined) | -3.98%
94 | O=C(Nc1ccc(Br)cc1)N1CCCCC1 | 20.1%
95 | CCNC(=S)N1CCN(CC)CC1 | -4.27%
96 | Cn1c(=O)c(=O)n(C)c2cc(S(=O)(=O)N3CCc4ccccc43)ccc21 | -6.12%
97 | Cc1cc(Cl)ccc1OCCCC(=O)N1CCCc2ccccc21 | 0.2%
98 | CN1Cc2ccccc2N(CC(=O)NCc2ccccc2)C1=O | -10.9%
99 | O=C1NC(=S)S/C1=C1\Sc2ccccc2N1CCCS(=O)(=O)O | 11.1%
100 | Cc1cc(NC(=O)CSc2nnc(-c3cccnc3)n2N)no1 | -8.4%
101 | O=C1N/C(=C/c2ccc(N3CCOCC3)cc2)C(=O)N1Cc1ccc(F)cc1 | 2.94%
102 | O=C(OCc1nc2ccccc2s1)c1ccco1 | 10.9%
103 | O=C(O)CC/C(=C\c1ccccc1[N+](=O)[O-])c1nc2ccccc2s1 | 8.67%
104 | CCOc1ccc(-c2nc(N)ncc2-c2ccccc2)c(O)c1 | 25.4%
105 | CCOc1ccc(NC(N)=O)cc1 | -13.1%
106 | C/C(=N\Nc1ccc(C)c(Cl)c1)c1cccnc1 | -7.12%
107 | CCOC(=O)c1ccc(NC(=O)C2CCC(CNc3c(N4CCOCC4)c(=O)c3=O)CC2)cc1 (centres undefined) | -13.8%
108 | Cc1nnc(SCC(=O)N(C(C)C)C(C)C)[nH]c1=O | -4.9%
109 | CCc1nc(SCC(=O)Nc2ccc(N(C)C)cc2)c2ccccc2n1 | -6.88%
110 | O=C(NCCCNc1ccnc2cc(Cl)ccc12)c1ccccc1F | 30.5%
111 | C#CCOC(=O)c1ccccc1C(=O)OCC#C | 21.1%
112 | COc1ccc(NC(=O)Cn2cnc3c(cnn3C(C)(C)C)c2=O)cc1OC | -17.3%
113 | Cc1nc2cc(C(=O)N3CCC4(CC3)OCCO4)ccc2n1-c1cccc(F)c1 | -31.9%
114 | COC(=O)c1ccc(NC(=O)CO/N=C2\CCCc3nonc32)cc1 | 2.9%
